Test results taken from PubChem BioAssay (NCI).
This is part of a sample that, as a whole, favours compounds with a hit. Of some 83,000 tested, about 20% had one in any assay.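 Assay: single dose, 48 h. Readout: percent growth (0 = no net growth; negative = cell death). Active: <10.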 Activity calls are given as the source filed them.

How the values were obtained:
Test in all cases: NCI-60 one-dose screen, 48 h (100 = growth as untreated, 0 = no growth, -100 = all killed)
[1] = system: NCI-H226 lung; details: 10 µM
[2] = system: NCI-H322M lung; details: 10 µM
[3] = system: HOP-62 NSCLC; details: 10 µM
[4] = system: NCI-H460 lung; details: 10 µM
[5] = system: A549/ATCC NSCLC; details: 10 µM
[6] = system: COLO 205 colon; details: 10 µM
[7] = system: DU-145 prostate; details: 10 µM
[8] = system: K-562 leukemia; details: 10 µM
[9] = system: SF-539 CNS; details: 10 µM
[10] = system: M14 melanoma; details: 10 µM
[11] = system: HCT-15 colon; details: 10 µM
[12] = system: HT29 colon; details: 10 µM
[13] = system: SNB-75 CNS; details: 10 µM
[14] = system: U251 CNS; details: 10 µM
[15] = system: LOX IMVI melanoma; details: 10 µM
[16] = system: MOLT-4 leukemia; details: 10 µM
[17] = system: SR leukemia; details: 10 µM
[18] = system: RPMI-8226 leukemia; details: 10 µM
[19] = system: SK-OV-3 ovarian; details: 10 µM
[20] = system: MDA-MB-468 breast; details: 10 µM unless noted

Measured: growth

O=C(CSc1nc2ccccc2c(=O)n1-c1ccc(Cl)cc1)Nc1ccc(-c2nc3ccc([N+](=O)[O-])cc3[nH]2)cc1
inactive: [2] 72.4% | [4] 21.1% | [5] 50.2% | [6] 11% | [7] 44.2% | [8] 28.9% | [9] 28.6% | [10] 32.4% | [11] 56.3% | [12] 36.4% | [13] 34.4% | [14] 20.6% | [16] 39.5% | [17] 38.2% | [18] 53% | [19] 40.2%
active: [1] 0.985% | [3] 0.0608% | [15] -30% | [20] -35.6%

Cc1cc(N=C2NC(=O)/C(=C/c3cc(C(C)(C)C)c(O)c(C(C)(C)C)c3)S2)n[nH]1
active: [3] 8.56% | [4] 0.397% | [5] 9.9% | [6] -9.38% | [11] 6.98% | [12] 9.22% | [13] 1.49% | [14] 6.8% | [15] 1.11% | [18] 1.11% | [19] -27.9% | [20] -0.214%
inactive: [1] 10.3% | [2] 28.6% | [7] 27.2% | [8] 18.3% | [9] 18.9% | [10] 24.7% | [16] 11% | [17] 12.2%

CCn1c(SCC(=O)Nc2ccc(-c3nc4ccccc4[nH]3)cc2)nc2ccccc2c1=O
active: [1] -65.5% | [2] -68.3% | [3] -80.4% | [4] -56.2% | [5] -71.2% | [6] -72.7% | [7] -50.3% | [8] -11.3% | [9] -87.3% | [10] -87.9% | [11] -50% | [12] -64.9% | [13] -94.2% | [14] -74.9% | [15] -63% | [16] 3.3% | [17] -15.2% | [18] -11.4% | [19] -70.5% | [20] -81%

Cc1ccc2sc3c(c2c1)Oc1nc[nH]c(=O)c1C3c1cccc(F)c1 (stereo not given)
inactive: [1] 80.6% | [2] 96.7% | [3] 98.6% | [4] 102% | [5] 98.7% | [6] 105% | [7] 105% | [8] 81.7% | [9] 99.6% | [10] 99.4% | [11] 92.6% | [12] 103% | [13] 84.2% | [14] 97.1% | [15] 107% | [16] 97% | [17] 96.3% | [18] 88.7% | [19] 93.5% | [20] 78%

COc1ccc(C(=O)COc2ccc(NC(=O)Nc3ccccc3)cc2)cc1
inactive: [1] 87.6% | [2] 88.5% | [3] 101% | [4] 76.6% | [5] 80.9% | [6] 107% | [7] 105% | [8] 94.6% | [9] 97% | [10] 93.6% | [11] 80.3% | [12] 103% | [13] 87.9% | [14] 86.5% | [15] 58.9% | [16] 73.9% | [17] 80.6% | [18] 93.3% | [19] 105% | [20] 80.9%

COc1ccc(C2c3sc4ccc(C)cc4c3Oc3nc[nH]c(=O)c32)cc1 (stereo not given)
inactive: [1] 80.5% | [2] 105% | [3] 69.4% | [4] 95.6% | [5] 97.9% | [6] 103% | [7] 105% | [8] 36.2% | [9] 79.3% | [10] 73.2% | [11] 40.6% | [12] 112% | [13] 45.8% | [14] 73.5% | [15] 92.5% | [16] 77.9% | [17] 39.4% | [18] 90.8% | [19] 81.2% | [20] 61.3%

O=C(CC(=O)Nc1ccc(Oc2ncnc3scc(Nc4n[nH]c(=S)s4)c23)cc1)Nc1ccc(Br)cc1
inactive: [1] 94.4% | [2] 106% | [3] 99.8% | [4] 107% | [5] 101% | [6] 107% | [7] 107% | [8] 76.4% | [9] 104% | [10] 98.1% | [11] 100% | [12] 112% | [13] 95.6% | [14] 103% | [15] 66.2% | [16] 85.3% | [17] 87% | [18] 110% | [19] 98.4% | [20] 120%
